Results taken from PubChem BioAssay (NCATS).
Inconclusive results are not listed. Calls of active or inactive are those of the source. Unless noted, calls come from the whole dose curve; as a rule, active = well fitted curve in the direction sought with a large enough effect; inconclusive = small, poorly fitted or top-dose-only effect, or another doubt; inactive = no such curve, though single readings can be large; an effect the other way counts as inactive or inconclusive.

Assays:
[1] = target: Cytochrome P450 3A4 (Homo sapiens) (UniProt P08684); test: qHTS Assay for Inhibitors and Substrates of Cytochrome P450 3A4 (AID 884); note: nearly all actives have a fitted effect of over 50% in size; note: potency is the fitted concentration of half-maximal effect; for activity change, negative = inhibition: % is set by controls: 0 for no effect and ±100 for the full control effect
Chain of Cytochrome P450 3A4 (Homo sapiens) (P08684 whole entry, looked up): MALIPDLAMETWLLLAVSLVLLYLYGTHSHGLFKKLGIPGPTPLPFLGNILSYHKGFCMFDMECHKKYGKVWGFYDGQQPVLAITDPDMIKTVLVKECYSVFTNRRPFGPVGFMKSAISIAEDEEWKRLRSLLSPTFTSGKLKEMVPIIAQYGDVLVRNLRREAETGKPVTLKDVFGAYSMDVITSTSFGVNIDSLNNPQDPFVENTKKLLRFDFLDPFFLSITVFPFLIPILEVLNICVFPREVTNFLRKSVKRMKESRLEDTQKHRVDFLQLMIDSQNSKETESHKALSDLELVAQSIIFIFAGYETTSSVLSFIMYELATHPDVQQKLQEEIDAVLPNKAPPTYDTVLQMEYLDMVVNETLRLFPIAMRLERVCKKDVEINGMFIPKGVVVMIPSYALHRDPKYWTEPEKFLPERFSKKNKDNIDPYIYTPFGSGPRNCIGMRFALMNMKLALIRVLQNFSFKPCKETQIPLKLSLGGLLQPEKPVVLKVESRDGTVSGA
Procedure, shortened: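 Luminescent readout of luciferin produced by CYP3A4 (20 nM) dealkylation of Luciferin-PPXE, 25 uM (its KM). NADPH-driven reaction ran 60 min at RT after 10 min compound preincubation; data scaled to 57 uM ketoconazole as 100% inhibition.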

[2] = Confirmation and Secondary Assay for Modulators of Hemoglobin Beta Chain Splicing at IVS2 654 locus (AID 910);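 note: HeLa cells stably carrying EGFP split by mutant beta-globin IVS2-654 intron; % of control where 0% means no effect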
Procedure, shortened: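 HeLa cells stably expressing EGFP interrupted by β-globin IVS2-654 intron, seeded overnight in Opti-MEM/2% FCS, then treated 2 days at 37 °C. Restored splicing read as total peak GFP intensity per well by laser scanning cytometry (488 nm excitation, 500–520 nm emission); 500 nM antisense PNA as control.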

[3] = Confirmation and Secondary Assay for Modulators of Hemoglobin Beta Chain Splicing at IVS2 705 locus (AID 930);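 note: HeLa cells stably expressing the EGFP-705 splicing reporter; GFP fluorescence per well restored by corrected splicing of the IVS2-705 intron in EGFP; % of control where 0% means no effect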
Procedure, shortened: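 HeLa cells stably carrying EGFP interrupted by mutant beta-globin intron 2 (IVS2-705) treated 2 days at 37C with compound; 500 nM antisense PNA as control. Correct splicing read as total peak GFP intensity per well by laser-scanning cytometry.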

[4] = qHTS Assay for Lipid Storage Modulators (AID 1519; calls by dose curve; for activity change, negative = inhibition: % is set by controls: 0 for no effect and ±100 for the full control effect); conditions: Drosophila S3 cells, BODIPY lipid droplet/cell ratio, laser cytometry, cells loaded with oleic acid; for activity change, negative = inhibition: at 57.5 µM (top of the series)
Procedure, shortened: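 Cells seeded at 5,000 per well were treated with compounds over a concentration series and loaded with oleic acid (400 uM, as added). Lipid droplet fluorescence (488 nm excitation, 500-530 nm channel) was read by laser-scanning cytometry and normalized to 20 uM Triacsin C.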

[5] = target: Cytochrome P450 3A4 (Homo sapiens) (UniProt P08684); test: qHTS Assay for Activators of Cytochrome P450 3A4 (AID 885); note: nearly all actives have a fitted effect of over 65% in size
Procedure, shortened: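 Human CYP3A4 dealkylates Luciferin-PPXE to luciferin, which luciferase detection converts to light. Substrate was at its KM (25uM), buffer 200mM KPO4, reaction 60 min at RT.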

[6] = measured here: cell count channel max response
[7] = measured here: lipid channel max response

Structure (SMILES)	Potency [1]	Potency [2]	Potency [3]	activity change, negative = inhibition [4]	max response [4, 6] [%]	max response [4, 7] [%]	Potency [5]
CCCCCCCCCCCCCCC(C(=O)OC)C(O)(CC(=O)OC)C(=O)OC (stereo not drawn)	inactive	inactive	inactive	-24% (inactive)	-1.14	-26.9	
COc1ccc(-c2cc(=O)c3c(O)c(OC)c(O[C@@H]4OC(COC5OC(C)C(O)C(O)[C@@H]5O)C(O)C(O)C4O)cc3o2)cc1 (stereo partly drawn)	inactive	inactive	inactive	4.35% (inactive)	13.3	15.5	
COc1ccc2c(c1)CCC1C2CC[C@@]2(C)C(O)CCC12 (stereo partly drawn)	inactive	inactive	inactive	6.39% (inactive)	9.55	16.1	
CC(C)CCCC(C)C1CCC2C3CC(O)[C@@]4(O)CC(O)CC[C@@]4(C)C3CC[C@@]12C (stereo partly drawn)	inactive	inactive	inactive	4.13% (inactive)	10.2	14.9	
COc1ccc(CC(=O)c2ccc(O)cc2O)cc1	12.6 µM (active)	inactive	inactive	4.14% (inactive)	-22.7	-16.5	
COc1ccc2c(c1)O[C@@H]1c3ccc(OC)cc3OCC21 (stereo partly drawn)	inactive	inactive	inactive	3.42% (inactive)	4.03	9.6	
CC12CCC3c4ccc(OCc5ccccc5)cc4CCC3C1CC(O)C2O (stereo not drawn)	inactive	inactive	inactive	3.93% (inactive)	2.78	8.16	
COc1cc(-c2coc3cc(OC)c(OC)c(OC)c3c2=O)cc(OC)c1OC	inactive	inactive	inactive	2.36% (inactive)	17.7	21.5	
CC1=C(C(=O)O)N2C(=O)C(NC(=O)C(N)C3=CCC=CC3)C2SC1 (stereo not drawn)	inactive	inactive	inactive	10.8% (inactive)	14	29.2	
OCC1OC(n2cnc3c(Cl)ncnc32)C(O)C1O (stereo not drawn)	inactive	inactive	inactive	1.41% (inactive)	10.1	10.3	
CC1OC(n2cc(F)c(=O)[nH]c2=O)C(O)C1O (stereo not drawn)	inactive	inactive	inactive	5.38% (inactive)	14	19.9	
CCOc1cccc(C(=O)c2ccc(O)c(O)c2O)c1	inactive	inactive	inactive	3.56% (inactive)	9.44	-1.04	
CC(=O)OC1CC2C(C)(C)C(=O)C=C[C@]2(C)C2CC[C@@]3(C)C(c4ccoc4)OC(=O)C4O[C@@]43[C@]12C (stereo partly drawn)	12.6 µM (active)	inactive	inactive	-1.71% (inactive)	11.5	11.5	
COC(=O)CCC(C)C1CCC2C3CC[C@H]4CC(O)CC[C@@]4(C)C3CC(O)[C@]12C (stereo partly drawn)	inactive	inactive	inactive	1.15% (inactive)	-3.87	-3.09	
CSC(N)=NCCCC(N)C(=O)O (stereo not drawn)	inactive	inactive	inactive	1.56% (inactive)	5.01	8.49	
NCCC(=O)N[C@H](Cc1cnc[nH]1)C(=O)O	inactive	inactive	inactive	4.17% (inactive)	11.4	10.9	
CC(C)CCCC(C)C1CCC2C3=CC[C@@H]4CC(O)CC[C@@]4(C)C3CC[C@]21C (stereo partly drawn)	inactive	inactive	inactive	-3.72% (inactive)	6.46	4.39	
Cc1cc(O)c2c(c1O)C(=O)c1c(O)cc(C)c(O)c1C2=O	inactive	inactive	inactive	6.96% (inactive)	-16.3	-8.79	
COc1c(C(C)C)oc2cc3oc(=O)ccc3cc12	inactive	inactive	inactive	5.54% (inactive)	15.7	22.2	
CC(C)CCCC(C)C1CCC2C3C(=O)C=C4CC(O)CC[C@@]4(C)C3CC[C@@]12C (stereo partly drawn)	inactive	inactive	inactive	-2.06% (inactive)	8.46	5.18	
COC1=CC(=O)C(O)=C/C1=C\C=C\c1ccccc1		inactive	inactive	-23.3% (inactive)	-8.41	-29.1	inactive
C=C1C2=CC(=O)OC(c3ccoc3)[C@]2(C)CCC1[C@]1(C)C=CC(=O)C(C)(C)C1CC(=O)OC (stereo partly drawn)	3.98 µM (active)	inactive	inactive	-2.8% (inactive)	12.4	11.5	
CC(=O)C1CCC2C3CCC4=CC(=O)CC[C@@]4(C)C3CC[C@]12C (stereo partly drawn)	inactive	inactive	inactive	4.88% (inactive)	4.44	13.5	
